# Shown are actives, neighbours in structure and some others; about 4.7% of the full set was active somewhere.
# ATG4B inhibitor: blocks human ATG4B protease cleavage of LC3 substrate | 340,000 tested, 0.51% active | ATG4B cleavage of LC3-PLA2, NBD-HPC fluorescence, 1 h | inhibition, % at 8.33 µM; in the data active means inhibition above about 40%
# Target sequence (Q9Y4P1 whole entry, looked up): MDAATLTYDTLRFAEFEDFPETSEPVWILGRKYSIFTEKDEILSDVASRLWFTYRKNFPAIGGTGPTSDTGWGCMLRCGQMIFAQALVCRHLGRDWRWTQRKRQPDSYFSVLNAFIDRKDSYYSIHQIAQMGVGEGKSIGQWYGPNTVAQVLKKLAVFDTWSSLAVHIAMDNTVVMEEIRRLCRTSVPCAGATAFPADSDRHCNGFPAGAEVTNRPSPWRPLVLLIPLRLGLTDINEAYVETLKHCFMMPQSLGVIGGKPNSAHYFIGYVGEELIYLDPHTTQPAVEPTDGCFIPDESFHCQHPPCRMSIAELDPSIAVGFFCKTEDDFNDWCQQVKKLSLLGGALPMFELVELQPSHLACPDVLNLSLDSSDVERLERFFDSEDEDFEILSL
# PfHsp90 yeast 2: inhibits growth of yeast expressing Plasmodium falciparum Hsp90 | S. cerevisiae expressing PfHsp90, BacTiter-Glo ATP, 48 h; yeast lacking PDR1 and PDR3 efflux regulators | inhibition, % at 9.4 µM | 310,000 tested, 0.32% active;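 active means every replicate shows inhibition above about 80%, whatever the replicate mean, limit read from the data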
# tim23-1 inh: inhibits growth of tim23-1 mutant yeast | S. cerevisiae tim23-1 growth, BacTiter-Glo luminescence, 24 h | inhibition, % at 20 µM | 330,000 tested, 1.3% active | AID 463212;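 active means growth inhibition of the mutant yeast at or above 50%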;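 further: temperature-sensitive mutant grown at 25 °C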
# SKKanGAS inh: inhibitors of SKKanGAS S. pyogenes growth in kanamycin (SK-promoter or general growth effect). BacTiter-Glo, 6 h. inhibition, % at 7.5 µM. 300,000 tested, 1.3% active. AID 1662;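 active means mean replicate score, as percent of positive control median, at least 50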;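 further: strain carries kanamycin resistance gene driven by streptokinase promoter and grows in 40 µg/ml kanamycin; loss of luminescence reflects streptokinase promoter inhibition or plain growth inhibition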
# TIM10 inh: TIM10 yeast growth inhibition; inhibition, % at 10 µM; S. cerevisiae TIM10 strain growth, BacTiter-Glo luminescence, 24 h; 330,000 tested, 1.4% active;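 active means inhibition of 40% or more at the single tested concentration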;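 further: wild-type TIM10 isogenic control strain grown at permissive 25 °C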
# tim10-1 inh: tim10-1 yeast growth inhibition; inhibition, % at 20 µM; 330,000 tested, 2.2% active; AID 463190; S. cerevisiae tim10-1 ts strain growth, BacTiter-Glo, 24 h;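 active means inhibition of at least 40%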;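 further: mutant grown at 25 °C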
# tim10-1 conf: tim10-1 yeast growth inhibition, confirmed; S. cerevisiae tim10-1 ts strain growth, BacTiter-Glo, 24 h; shares compounds with tim10-1 inh; inhibition, % at 20 µM; 7,400 tested, 56% active;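 active means inhibition of yeast growth at or above a set limit in either of two repeat tests at 20 µM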;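 further: tim10-1 mutant grown at permissive 25 °C to find synthetic lethal compounds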
# Hits are given with their value; - = inactive; . = no result given.
SMILES,ATG4B inhibitor,PfHsp90 yeast 2,tim23-1 inh,SKKanGAS inh,TIM10 inh,tim10-1 inh,tim10-1 conf
CC(C)(C)OC(=O)N1CCC[C@H]1c1nnc(SCc2ccc(Cl)cc2Cl)o1,-,-,-,-,-,40,-
CCOc1ccccc1NC(=O)C(OC(=O)c1ccc(O)cc1)c1ccccc1 (stereo not given),-,-,-,-,-,42,38
CC(/C=N/NC(=O)Cn1cnc2c1c(=O)n(C)c(=O)n2C)=C\c1ccco1,-,-,-,-,-,-,.
N#CCC1c2ccccc2CCN1C(=O)Nc1ccc(C(F)(F)F)cc1 (stereo not given),-,-,-,-,-,46.4,40.8
COCC(C)NC(=O)Cc1ccc(Cl)cc1 (stereo not given),-,-,-,-,-,-,.
Fc1cccc2sc(Nc3nc4c(F)cccc4s3)nc12,-,-,-,-,-,-,.
COCCNC(=S)N1CCN(c2nc(-c3ccccc3)cs2)CC1,-,-,-,-,-,41.4,32.1
CCN1CCN(Cc2ccc(NC(=O)c3ccc(C)c(NC(=O)c4nccnc4N)c3)cc2C(F)(F)F)CC1,-,-,-,-,-,-,.
CN1CCN(c2nc(-c3cccnc3)nc3ccccc23)CC1,-,-,-,-,-,-,.
O=C(c1ccoc1)N1CCC2(CC1)Oc1ccc(Cl)cc1C(=O)C21CC(c2ccc(Cl)cc2)=NO1 (stereo not given),-,-,-,-,-,53.5,41.1
Cc1cc2ncn(/N=C/c3ccc(-c4ccccc4)o3)c2cc1C,-,.,-,-,-,46.5,-
CCOc1ccccc1N1CCN(C(=S)NCc2ccccc2)CC1,-,-,-,-,-,44,-
Fc1ccc(-c2nnn3c2nc(NCc2ccccc2)c2ccccc23)cc1,-,-,-,-,-,-,.
O=[N+]([O-])c1ccccc1SN(Cc1ccccc1)c1ccccn1,-,-,-,-,-,42.3,-
Cc1cc(NC(=O)c2oc3ccccc3c2C)ccc1-n1cnnn1,-,-,-,-,-,41.8,-
Cc1ccc(Cl)cc1NC(=S)N(Cc1cccs1)C1CCCC1,-,.,-,-,-,-,.
Clc1ccc(-c2n[nH]c3c2CCC3)c(Cl)c1,-,-,-,96,-,41,-
COc1ccc2c(CC(=O)NCCN3C(=O)S/C(=C\c4cccnc4)C3=O)coc2c1,-,-,-,-,-,49.7,-
Nc1ccc(C(O)(C(F)(F)F)C(F)(F)F)cc1,-,.,-,-,-,-,.
COc1ccc(CC(NC(C)=O)C(=O)NC2CCN(c3nnnn3-c3ccccc3)CC2)cc1OC (stereo not given),.,.,-,-,-,-,.
CC(C)(C)NC(=S)NNC(=O)[C@H]1C[C@@H]1c1ccccc1,-,-,-,-,-,-,.
CC1CCc2c(sc(N)c2C(N)=O)C1 (stereo not given),-,.,-,-,-,40.8,-
COc1ccccc1-c1nnc2sc(C3CCCCC3)nn12,-,-,-,.,-,43,-
COc1ccc(C(CNC(=O)c2oc3ccc(Cl)cc3c2C)N2CCCCC2)cc1 (stereo not given),-,-,-,-,-,47,-
CCCC(=O)c1ccc(N2CCCC2)c(F)c1,-,-,-,-,-,-,.
SMILES,ATG4B inhibitor,PfHsp90 yeast 2,tim23-1 inh,SKKanGAS inh,TIM10 inh,tim10-1 inh,tim10-1 conf
Nc1cccc(Nc2nc(OC(C(F)(F)F)C(F)(F)F)nc(OC(C(F)(F)F)C(F)(F)F)n2)c1,-,-,-,-,-,43.0,38.4
Cc1ccc2nc(NC(=O)CCNS(=O)(=O)c3cccs3)sc2c1,-,-,-,-,-,-,.
O=C(CCC(=O)Nc1ccc(F)cc1)N/N=C/c1ccc(O)cc1O,-,-,-,-,-,-,.
CC(C)COC(=O)n1c(=O)oc2cc(S(=O)(=O)N3CCCCC3)ccc21,-,.,-,-,-,41,38
COc1ccc(Cl)cc1NC(=O)CN(C)C(=O)C12CC3CC(CC(Cl)(C3)C1)C2,-,-,-,-,-,43.0,34.2
N#Cc1ccccc1NC(=O)C1SC(=Nc2ccccc2)C(C(=O)Nc2ccc(Cl)cc2)=C1N (stereo not given),-,.,-,-,-,43,-
COc1ccc(OCC(=O)Nc2ccccc2N2CCCCC2)cc1,-,-,-,-,-,-,.
Cc1ccccc1C(=O)NNC(=S)NC(=O)c1cccnc1,-,.,-,-,-,-,.
Cc1c(C(=O)N2CCCCCC2)c(S(=O)(=O)Nc2ccc(F)cc2)c(C)n1C,-,-,-,-,-,-,.
COc1ccc(C(=O)Nc2ccc3c4c(cccc24)CC3)cc1,-,-,-,-,-,44.4,29.9
O=C(CSc1nnc(-c2ccccn2)n1Cc1ccco1)c1ccccc1,-,-,-,-,-,-,.
O=c1cc(O)c(-c2ccc(Cl)cc2)c(Cl)[nH]1,-,-,-,-,-,-,.
Cc1ccc(N2C(=O)C3C4C=CC(CNC(=S)Nc5cccc(Cl)c5)(O4)C3C2=O)cc1 (stereo not given),-,105,-,-,-,44,50
CCOC(=O)c1ccc(N=c2scc(C)n2CC)cc1,-,-,-,-,-,43,-
CCCCn1c(=N)c(S(=O)(=O)c2ccc(Br)cc2)cc2c(=O)n3cccc(C)c3nc21,-,-,-,-,-,44,-
Cc1nnc(SCC(=O)N2c3ccccc3CC2C)s1 (stereo not given),-,-,-,-,-,-,.
COc1ccc(C(CNC(=O)c2cc(C)oc2C)N2CCOCC2)cc1 (stereo not given),-,-,-,-,-,45,-
COc1ccc(-c2c(C)nn3c(N4CCOCC4)cc(C)nc23)cc1OC,-,-,.,-,.,.,.
Nc1ccc2c(c1)C(=O)c1ccccc1-2,-,-,-,-,-,-,.
Cc1ccc(-c2cc([C@H]3[C@H]4C=CC[C@@H](C)[C@@H]4C(=O)N3Cc3ccccc3)ccc2F)cc1,-,-,-,-,-,-,.
Clc1cccc(-c2ccc(/C=N/n3cnnc3)o2)c1,-,-,-,-,-,-,.
CN(C(=S)Oc1ccc(C(=O)Nc2ccccc2)cc1)c1ccccc1,-,-,-,-,-,51.4,-
Cc1ccc(F)c([C@H]2[C@@H]3C=CCC[C@@]3(C)C(=O)N2Cc2ccccc2)c1,-,.,-,-,-,45.4,42.2
CCC(=O)Oc1ccc(-c2nc(-c3cccnc3)no2)cc1,-,.,-,55.7,-,46.7,46.0
CCN(CC)S(=O)(=O)c1ccc(N=Cc2c(C)c(C#N)c(=O)n(C)c2O)cc1,-,-,-,-,-,-,.
N#Cc1c(N2CCCCC2)nc(N)c2c(N)nc3c(c12)CC(c1ccccc1)O3 (stereo not given),-,-,-,-,-,40.8,-
CCOc1cccc(-c2nn3c(-c4ccco4)nnc3s2)c1,-,-,-,-,-,42,-
S=c1[nH]nc(-c2ccco2)n1/N=C/C=C/c1ccccc1,-,-,-,-,-,41,30
COc1ccc(NC(=S)NC(=O)C2CCC2)cc1,-,-,-,-,-,-,.

# Screening results: PubChem, several laboratories
